{"source": "PubChem BioAssay (EPA / NIEHS)", "note": "Inconclusive results are not listed. Calls of active or inactive are those of the source. Rule for the calls: active = hit-call score of the fitted dose curve at least 0.9, where 1 is the maximum; inconclusive = response in the unintended direction; inactive = score below 0.9.", "data": [{"target": "human Phosphodiesterase 10 (PDE10), PDE10A (gene 10846) (UniProt Q9Y233)", "sequence (Q9Y233 whole entry, looked up)": "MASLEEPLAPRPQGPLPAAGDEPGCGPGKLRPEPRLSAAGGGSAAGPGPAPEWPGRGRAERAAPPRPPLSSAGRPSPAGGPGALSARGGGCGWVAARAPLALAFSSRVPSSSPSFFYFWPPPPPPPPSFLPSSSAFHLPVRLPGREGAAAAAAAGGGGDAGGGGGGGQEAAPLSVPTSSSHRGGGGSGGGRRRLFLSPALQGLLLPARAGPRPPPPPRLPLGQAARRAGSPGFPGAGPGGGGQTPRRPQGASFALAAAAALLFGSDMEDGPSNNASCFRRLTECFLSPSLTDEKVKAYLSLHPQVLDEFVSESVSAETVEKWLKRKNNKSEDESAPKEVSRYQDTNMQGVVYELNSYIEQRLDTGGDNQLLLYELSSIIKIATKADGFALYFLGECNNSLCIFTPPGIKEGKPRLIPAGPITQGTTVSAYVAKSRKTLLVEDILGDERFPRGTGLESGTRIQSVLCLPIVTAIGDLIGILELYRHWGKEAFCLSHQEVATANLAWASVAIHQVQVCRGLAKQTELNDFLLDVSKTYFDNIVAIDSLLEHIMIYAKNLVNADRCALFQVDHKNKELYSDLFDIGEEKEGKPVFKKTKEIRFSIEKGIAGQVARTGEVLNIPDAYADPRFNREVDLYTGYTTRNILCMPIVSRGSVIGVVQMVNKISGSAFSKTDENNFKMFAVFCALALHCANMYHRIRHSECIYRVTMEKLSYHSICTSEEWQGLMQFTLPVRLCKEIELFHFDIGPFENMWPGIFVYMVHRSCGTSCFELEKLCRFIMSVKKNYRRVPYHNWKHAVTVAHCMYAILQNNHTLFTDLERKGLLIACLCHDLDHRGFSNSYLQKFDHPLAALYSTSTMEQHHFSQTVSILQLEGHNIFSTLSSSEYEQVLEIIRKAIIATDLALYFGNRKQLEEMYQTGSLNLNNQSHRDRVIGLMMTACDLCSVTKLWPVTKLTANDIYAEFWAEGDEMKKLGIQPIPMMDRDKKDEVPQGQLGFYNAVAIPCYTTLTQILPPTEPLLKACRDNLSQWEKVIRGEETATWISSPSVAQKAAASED", "test": "NVS_ENZ_hPDE10: NovaScreen (NVS) Enzymatic Assay for human Phosphodiesterase 10 (PDE10) (AID 2283195)", "description": "NVS_ENZ_hPDE10 is a biochemical, single-readout assay that uses extracted gene-proteins in a cell-free assay. Measurements were taken 1 hour after chemical dosing in a 384-well plate.NVS_ENZ_hPDE10 is one of one assay component(s) measured or calculated from the NVS_ENZ_hPDE10 assay. It is designed to make measurements of enzyme activity, a form of enzyme reporter, as detected with fluorescence intensity signals by Fluorescence and electrophoretic mobility shift technology.Data from the assay component NVS_ENZ_hPDE10 was analyzed into 1 assay endpoint. This assay endpoint, NVS_ENZ_hPDE10, was analyzed in the positive analysis fitting direction relative to DMSO as the negative control and baseline of activity. Using a type of enzyme reporter, loss-of-signal activity can be used to understand changes in the enzymatic activity as they relate to the gene PDE10A. Furthermore, this assay endpoint can be referred to as a primary readout, because this assay has produced multiple assay endpoints where this one serves a enzymatic activity function. To generalize the intended target to other relatable targets, this assay endpoint is annotated to the esterase intended target family, where the subfamily is phosphodiesterase.\nBinding assays used specific radioligands (tritiated, iodinated) with non-radioactive competitive displacement ligands in agonist or antagonist protocols (as indicated) and various reference compounds and inhibitors to titrate specific binding to receptors and transporters. Most enzyme assays (CYPs, kinases, phosphatases, proteases, HDACs) used recombinant protein and specific substrates (fluorescence mostly, some colorimetric and radioactive) and inhibitors, followed by a biochemical separation of substrate and product. All assays for the biochemical HTS were initially run in duplicate at a single concentration (10 uM for CYP450 assays and 25 uM for all others). Assay-chemical combinations meeting a pre-defined threshold (e.g., 30% inhibition and other criteria defined below) were then run in singleton concentration-response format with maximum concentration of 20 uM for CYPs and 50 uM for all others. Each assay was run with positive and negative controls, and concurrent controls on every plate. The follow-up (secondary) screen tested active chemical-pairs in concentration series, as well as a few additional assays not tested in the primary screen, some selected negative inactives, and several cases re-run in the concentration series for confirmatory purposes.", "values": [{"smiles": "N#CCCCCC#N", "outcome": "inactive"}, {"smiles": "C=CC(=O)OC", "outcome": "inactive"}, {"smiles": "O=[N+]([O-])C=Cc1ccccc1", "outcome": "inactive"}, {"smiles": "COC(C)(C)CCC[C@H](C)C/C=C/C(C)=C/C(=O)OC(C)C", "outcome": "inactive"}, {"smiles": "Nc1ccc(-c2ccc(N)c(N)c2)cc1N", "AC50": "6.79 µM (active)"}, {"smiles": "Clc1ccc(-c2ccccc2)cc1", "outcome": "inactive"}, {"smiles": "S=c1[nH]c2ccccc2[nH]1", "outcome": "inactive"}, {"smiles": "O=c1c2ccccc2c(=O)c2c1cc(Cl)c1[nH]c3c([nH]c12)c(Cl)cc1c(=O)c2ccccc2c(=O)c13", "outcome": "inactive"}, {"smiles": "COCC(=O)N(c1c(C)cccc1C)N1CCOC1=O", "outcome": "inactive"}, {"smiles": "CC(C)C(=O)Cl", "outcome": "inactive"}, {"smiles": "Cc1ncc(C[n+]2csc(CCO)c2C)c(N)n1", "outcome": "inactive"}, {"smiles": "O=[N+]([O-])c1ccc(Cl)cc1", "outcome": "inactive"}, {"smiles": "CCCCCCCCCCCC#N", "outcome": "inactive"}]}]}
